About 2,000 (36%) of roughly 5,500 compounds were called active. Not shown: some 18% with an inconclusive outcome. Cut-off read from the data, not from the text of the source: active = normalized growth mostly below about 0.91 (no sharp cut-off); inconclusive = no clear call, values can overlap the other calls; inactive = mostly above about 0.92. The list shows a part of the results.
Experiment: chemical genetic growth profiling, strain panel (AID 1159580);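 note: tested at 20 µM; growth read once vehicle control cultures reached saturation at 30 °C; 1 = growth at the plate median or of vehicle wells; lower values mean less growth of the strain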
Settings: S. cerevisiae deletion strains, growth OD
[1] = locus YAL021C, strain ccr4, active compounds read low
[2] = locus YAL026C, strain drs2, active compounds read low
[3] = locus YAL030W, strain snc1, active compounds read low
[4] = locus YBL061C, strain skt5, active compounds read low
[5] = locus YBR009C, strain hhf1, active compounds read low
[6] = locus YBR023C, strain chs3, active compounds read low
[7] = locus YBR171W, strain sec66, active compounds read low
[8] = locus YBR231C, strain swc5, active compounds read low
[9] = locus YBR279W, strain paf1, active compounds read low
[10] = locus YCL011C, strain gbp2, active compounds read low
[11] = locus YCL016C, strain dcc1, active compounds read low
[12] = locus YCL061C, strain MRC1, active compounds read low
[13] = locus YCL069W, strain vba3, active compounds read low
[14] = locus YCR088W, strain abp1, active compounds read low
[15] = locus YDL005C, strain med2, active compounds read low
[16] = locus YDL040C, strain nat1, active compounds read low
[17] = locus YDR001C, strain nth1, active compounds read low
[18] = locus YDR069C, strain doa4, active compounds read low
[19] = locus YDR137W, strain rgp1, active compounds read low
[20] = locus YDR159W, strain sac3, active compounds read low
[21] = locus YDR297W, strain sur2, active compounds read low
[22] = locus YDR334W, strain swr1, active compounds read low
[23] = locus YDR335W, strain msn5, active compounds read low
[24] = locus YDR392W, strain spt3, active compounds read low
[25] = locus YEL003W, strain gim4, active compounds read low
[26] = locus YEL037C, strain rad23, active compounds read low
[27] = locus YEL061C, strain CIN8 (second series), active compounds read low
[28] = locus YER015W, strain faa2, active compounds read low
[29] = locus YER016W, strain bim1, active compounds read low
[30] = locus YER111C, strain swi4, active compounds read low
[31] = locus YER155C, strain BEM2 (second series), active compounds read low
[32] = locus YFR010W, strain ubp6, active compounds read low
[33] = locus YGL167C, strain pmr1, active compounds read low
[34] = locus YGL173C, strain kem1, active compounds read low
[35] = locus YGL227W, strain vid30, active compounds read low
[36] = locus YGL240W, strain doc1, active compounds read low
[37] = locus YGL253W, strain hxk2, active compounds read low
[38] = locus YHR013C, strain ard1, active compounds read low
[39] = locus YHR027C, strain rpn1, active compounds read low
[40] = locus YHR030C, strain SLT2, active compounds read low
[41] = locus YHR079C, strain IRE1, active compounds read low
[42] = locus YHR142W, strain chs7, active compounds read low
[43] = locus YJL092W, strain hpr5, active compounds read low
[44] = locus YJL095W, strain BCK1 (second series), active compounds read low
[45] = locus YJL095W, strain BCK1, active compounds read low
[46] = locus YJL115W, strain asf1, active compounds read low
[47] = locus YJL129C, strain trk1, active compounds read low
[48] = locus YJL154C, strain vps35, active compounds read low
[49] = locus YJL164C, strain tpk1, active compounds read low
[50] = locus YJL166W, strain qcr8, active compounds read low
[51] = locus YJL187C, strain SWE1, active compounds read low
[52] = locus YJR066W, strain TOR1, active compounds read low
[53] = locus YKL160W, strain elf1, active compounds read low
[54] = locus YKR026C, strain gcn3, active compounds read low
[55] = locus YKR091W, strain srl3, active compounds read low
[56] = locus YLL001W, strain dnm1, active compounds read low
[57] = locus YLL026W, active compounds read low
[58] = locus YLL041C, strain sdh2, active compounds read low
[59] = locus YLR027C, strain aat2, active compounds read low
[60] = locus YLR113W, strain HOG1, active compounds read low
[61] = locus YLR221C, strain rsa3, active compounds read low
[62] = locus YLR258W, strain gsy2, active compounds read low
[63] = locus YLR262C, strain YPT6 (second series), active compounds read low
[64] = locus YLR320W, strain mms22, active compounds read low
[65] = locus YLR342W, strain FKS1, active compounds read low
[66] = locus YLR357W, strain rsc2, active compounds read low
[67] = locus YLR370C, strain arc18, active compounds read low
[68] = locus YLR384C, strain iki3, active compounds read low
[69] = locus YML120C, strain ndi1, active compounds read low
[70] = locus YMR058W, strain fet3, active compounds read low
[71] = locus YMR125W, strain sto1, active compounds read low
[72] = locus YMR129W, active compounds read low
[73] = locus YMR205C, strain PFK2, active compounds read low
[74] = locus YMR231W, strain pep5, active compounds read low
[75] = locus YNL071W, strain lat1, active compounds read low
[76] = locus YNL183C, strain NPR1, active compounds read low
[77] = locus YNL209W, strain ssb2, active compounds read low
[78] = locus YNL248C, strain rpa49, active compounds read low
[79] = locus YNL322C, strain KRE1 (second series), active compounds read low
[80] = locus YNR049C, strain mso1, active compounds read low
[81] = locus YOR001W, strain rrp6, active compounds read low
[82] = locus YOR070C, strain gyp1, active compounds read low
[83] = locus YOR080W, strain dia2, active compounds read low
[84] = locus YOR083W, strain WHI5, active compounds read low
[85] = locus YOR106W, strain vam3, active compounds read low
[86] = locus YOR231W, strain MKK1, active compounds read low
[87] = locus YOR265W, strain rbl2, active compounds read low
[88] = locus YOR270C, strain vph1, active compounds read low
[89] = locus YOR290C, strain snf2, active compounds read low
[90] = locus YPL051W, strain arl3, active compounds read low
[91] = locus YPL078C, strain atp4, active compounds read low
[92] = locus YPL106C, strain sse1, active compounds read low
[93] = locus YPL240C, strain hsp82, active compounds read low
[94] = locus YPL256C, strain CLN2, active compounds read low

Measured: normalized growth

C=CCSSCC=C
inactive: [1] 1.02 | [2] 1.04 | [3] 1.03 | [4] 1.03 | [5] 1.03 | [6] 1.02 | [7] 1.04 | [8] 1.04 | [9] 1.02 | [10] 1.04 | [11] 1.03 | [12] 1.03 | [13] 1.03 | [14] 1.04 | [15] 1.05 | [16] 1.03 | [17] 1.04 | [18] 1.03 | [19] 1.07 | [20] 1.08 | locus YDR195W, strain ref2 1.04 | [21] 1.03 | [22] 1.03 | [23] 1.04 | [24] 0.901 | [25] 1.03 | [26] 1.03 | [27] 1.02 | [28] 1.03 | [29] 1.03 | [30] 1.06 | [31] 0.951 | [32] 1.05 | [33] 1.04 | [34] 1.05 | [35] 1.05 | [36] 1.05 | [37] 1.04 | [38] 1.02 | [39] 1.04 | [40] 0.858 | [42] 1.02 | [43] 1.04 | [44] 1.03 | [46] 1.04 | [47] 1.03 | [48] 1.02 | [49] 1.01 | [50] 1.03 | [51] 1.03 | [52] 0.879 | [53] 1.01 | [54] 1.03 | [55] 1.03 | [56] 1.01 | [57] 1.03 | [58] 1.03 | [59] 1.03 | [60] 0.881 | [61] 1.01 | [62] 1.03 | [63] 1.03 | [64] 1.05 | [65] 1.04 | [66] 0.974 | [67] 1.04 | [68] 1.03 | [69] 1.02 | [70] 1.03 | [71] 1.01 | [72] 1.04 | [73] 1.05 | [74] 1.03 | [75] 0.923 | [76] 0.864 | [77] 1.03 | [78] 0.96 | [79] 1.04 | [80] 1.03 | [81] 1.01 | [82] 1.02 | [83] 1.04 | [84] 0.998 | [85] 1.04 | [87] 1.03 | [88] 1.05 | [89] 0.975 | [90] 1 | [91] 1.01 | [92] 1.07 | [93] 1.03 | [94] 0.862
active: [41] 0.841 | [45] 0.822 | [86] 0.823

C=CCSCC=C
inactive: [1] 0.972 | [2] 0.971 | [3] 0.962 | [4] 0.979 | [5] 0.981 | [6] 0.987 | [7] 0.965 | [8] 1.03 | [9] 0.992 | [10] 0.966 | [11] 0.975 | [12] 0.972 | [13] 0.98 | [14] 0.99 | [15] 0.985 | [16] 0.993 | [17] 0.96 | [18] 0.947 | [19] 0.971 | [20] 0.991 | locus YDR195W, strain ref2 0.961 | [21] 0.982 | [22] 0.935 | [23] 0.987 | [24] 0.916 | [25] 0.986 | [26] 0.972 | [27] 0.982 | [28] 0.958 | [29] 0.991 | [30] 0.966 | [31] 0.974 | [32] 0.953 | [33] 0.971 | [34] 0.941 | [35] 0.986 | [36] 0.981 | [37] 0.967 | [38] 0.957 | [39] 0.96 | [40] 1.03 | [41] 1.03 | [42] 0.934 | [43] 0.961 | [44] 0.996 | [45] 1.03 | [46] 0.938 | [47] 0.95 | [48] 0.978 | [49] 0.981 | [50] 0.977 | [51] 0.986 | [52] 0.931 | [53] 1 | [54] 0.989 | [55] 0.983 | [56] 0.966 | [57] 0.974 | [58] 0.975 | [59] 0.953 | [60] 1.02 | [61] 0.973 | [62] 0.989 | [63] 0.983 | [64] 0.995 | [65] 0.983 | [66] 0.963 | [67] 0.977 | [68] 0.99 | [69] 0.973 | [70] 0.97 | [71] 0.966 | [72] 0.979 | [73] 0.969 | [74] 0.98 | [75] 0.991 | [76] 0.94 | [77] 0.985 | [78] 0.98 | [79] 0.955 | [80] 0.964 | [81] 0.992 | [82] 0.976 | [83] 0.974 | [84] 0.989 | [85] 0.977 | [86] 1.02 | [87] 1.01 | [88] 0.945 | [89] 0.903 | [90] 0.991 | [91] 0.988 | [92] 0.943 | [93] 0.974 | [94] 1.03
